Source: PubChem BioAssay AID1159580 (chemical genetic matrix, 2015)
Several values for one entry are separate records, joined by “and”; a condition that tells them apart may be missing. Identical values can stand only once. Screen size: about 5,500 compounds; about 2,000 (36%) were called active. Another 18% or so got no clear call; they are omitted. Cut-off read from the data, not from the text of the source: active = normalized growth mostly below about 0.91 (no sharp cut-off); inconclusive = no clear call, values can overlap the other calls; inactive = mostly above about 0.92. This is one part of the list.

Test: chemical genetic growth profiling, strain panel (AID 1159580);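 note: tested at 20 µM; growth read once vehicle control cultures reached saturation at 30 °C; 1 = growth at the plate median or of vehicle wells; lower values mean less growth of the strain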
Details: S. cerevisiae deletion strains, growth OD
[1] = locus YBR229C, strain ROT2, hits give low values
[2] = locus YDL101C, strain DUN1, hits give low values
[3] = locus YDR150W, strain NUM1, hits give low values
[4] = locus YEL061C, strain CIN8, hits give low values
[5] = locus YGR229C, strain SMI1, hits give low values
[6] = locus YHR030C, strain SLT2, hits give low values
[7] = locus YJR043C, strain POL32, hits give low values
[8] = locus YKL190W, strain CNB1, hits give low values
[9] = locus YLR039C, strain RIC1, hits give low values
[10] = locus YLR262C, strain YPT6, hits give low values
[11] = locus YMR263W, strain SAP30, hits give low values
[12] = locus YMR307W, strain GAS1, hits give low values
[13] = locus YNL322C, strain KRE1, hits give low values
[14] = locus YPL241C, strain CIN2, hits give low values

Measured: normalized growth

O=C1CSC(c2cccnc2)N1c1ccc(Cl)cc1 (configuration not stated)
inactive: locus YAL013W, strain DEP1, hits give low values 1 | [1] 0.997 | [2] 0.978 | [3] 0.997 | [4] 0.977 | locus YGR078C, strain PAC10, hits give low values 1 | [5] 0.984 | [6] 1.12 | locus YHR087W, strain rtc3, hits give low values 0.98 | [7] 0.983 | locus YJR075W, strain HOC1, hits give low values 1 | [8] 0.997 | locus YLR058C, strain SHM2 (second series), hits give low values 1.01 | locus YLR085C, strain ARP6, hits give low values 1 | locus YML094W, strain GIM5, hits give low values 0.957 | locus YMR219W, strain ESC1, hits give low values 0.992 | [11] 1.04 | [12] 1.01 | locus YNL153C, strain GIM3, hits give low values 1.01 | locus YNL298W, strain CLA4 (second series), hits give low values 1 | [13] 0.995 | locus YNR030W, strain Alg12, hits give low values 0.994 | locus YPL055C, strain LGE1, hits give low values 0.986 | [14] 1.04 | locus YPR135W, strain CTF4, hits give low values 1.05
active: [9] 0.723 | [10] 0.677

CN1C(=O)CC[C@H]1c1cccnc1
inactive: locus YBR021W, strain FUR4, hits give low values 1 | [1] 1 | locus YCL029C, strain bik1, hits give low values 1.02 | locus YDL035C, strain GPR1, hits give low values 1.02 | locus YDL074C, strain BRE1, hits give low values 1.04 | [2] 1.01 | locus YDL134C, strain PPH21, hits give low values 1 | locus YDL185W, strain tfp1, hits give low values 1.03 | locus YDL192W, strain arf1, hits give low values 1.01 | locus YDR101C, strain arx1, hits give low values 1.05 | [3] 0.992 | locus YDR162C, strain NBP2, hits give low values 1.01 | locus YDR318W, strain mcm21, hits give low values 1.02 | locus YDR388W, hits give low values 1.02 | locus YDR502C, strain sam2, hits give low values 1.04 | [4] 0.993 | locus YER110C, hits give low values 1.03 | locus YER155C, strain BEM2, hits give low values 0.992 | locus YER167W, strain BCK2, hits give low values 0.997 | locus YGL078C, strain dbp3, hits give low values 1.03 | locus YGL086W, strain mad1, hits give low values 1.03 | locus YGL248W, strain PDE1, hits give low values 1.02 | locus YGR135W, strain pre9, hits give low values 1.01 | [5] 1.01 | locus YGR252W, strain gcn5, hits give low values 1.11 | [6] 0.997 and 1.05 | locus YHR079C, strain IRE1 (second series), hits give low values 1.03 | locus YHR079C, strain IRE1, hits give low values 1.04 | locus YHR094C, strain hxt1, hits give low values 1.01 | locus YHR129C, strain ARP1, hits give low values 0.993 | locus YHR200W, strain rpn10, hits give low values 1.01 | locus YIL066C, strain RNR3, hits give low values 1.01 | locus YIL073C, strain SPO22, hits give low values 1.07 | locus YIL125W, strain kgd1, hits give low values 1.02 | locus YIR030C, strain dcg1, hits give low values 1.02 | locus YJL095W, strain BCK1, hits give low values 1.01 and 1.02 | locus YJL134W, strain LCB3, hits give low values 0.996 | locus YJL168C, strain set2, hits give low values 1 | locus YJL187C, strain SWE1 (second series), hits give low values 1.01 | [7] 1.02 | locus YJR066W, strain TOR1, hits give low values 0.992 | locus YKL009W, strain mrt4, hits give low values 1.03 | locus YKL068W, hits give low values 1.01 | locus YKL085W, strain MDH1 (second series), hits give low values 1.01 | locus YKL085W, strain MDH1, hits give low values 1.01 | [8] 1 | locus YKR001C, strain vps1, hits give low values 1.03 | [9] 1.02 | locus YLR058C, strain SHM2, hits give low values 1 | locus YLR102C, strain apc9, hits give low values 1.02 | locus YLR113W, strain HOG1, hits give low values 1.06 | [10] 1.04 | locus YLR268W, strain sec22, hits give low values 1.03 | locus YLR330W, strain CHS5, hits give low values 0.999 | locus YLR342W, strain FKS1 (second series), hits give low values 1.01 | locus YLR371W, strain rom2, hits give low values 0.983 | locus YLR418C, strain cdc73, hits give low values 1.03 | locus YML016C, strain PPZ1, hits give low values 0.993 | locus YML032C, strain rad52, hits give low values 1.02 | locus YML124C, strain tub3, hits give low values 1.01 | locus YMR078C, strain ctf18, hits give low values 1.02 | locus YMR223W, strain ubp8, hits give low values 1.01 | [11] 1 | [12] 0.998 | locus YNL067W, strain RPL9B, hits give low values 1.01 | locus YNL183C, strain NPR1, hits give low values 0.992 | locus YNL233W, strain BNI4, hits give low values 1.01 | locus YNL250W, strain rad50, hits give low values 1.02 | locus YNL271C, strain bni1, hits give low values 1.02 | locus YNL298W, strain CLA4, hits give low values 1.04 | locus YNL307C, strain MCK1, hits give low values 1.03 | [13] 0.993 | locus YNR052C, strain pop2, hits give low values 1.02 | locus YOL006C, strain TOP1, hits give low values 1.04 | locus YOL012C, strain htz1 0.58 | locus YOL147C, strain pex11, hits give low values 1.04 | locus YOR061W, strain CKA2, hits give low values 1.01 | locus YOR069W, strain VPS5, hits give low values 0.997 | locus YOR136W, strain idh2, hits give low values 1.02 | locus YOR144C, strain elg1, hits give low values 1.01 | locus YOR184W, strain ser1, hits give low values 1.03 | locus YOR231W, strain MKK1, hits give low values 1.04 | locus YOR316C, strain cot1, hits give low values 1.04 | [14] 0.995 | locus YPL256C, strain CLN2, hits give low values 1.16 | locus YPR119W, strain clb2, hits give low values 1 | locus YPR141C, strain kar3, hits give low values 1 | locus YPR163C, strain tif3, hits give low values 1.06 | locus YPR167C, strain met16, hits give low values 1.01 | strain wtn01, hits give low values 1.04
